Screening data: PubChem BioAssay, National Center for Advancing Translational Sciences (NCATS)
SARS PLP yeast: qHTS of Yeast-based Assay for SARS-CoV PLP; S. cerevisiae expressing SARS-CoV PLpro, growth rescue; Potency, µM (top dose mostly 32.9 µM), for the others: at the top dose activity, positive = growth rescue, most hits filed as activators; 330,000 compounds, 0.19% hits; AID 485353, 2010; calls by dose curve; note: 0% is about no effect; nearly all actives have a fitted effect of over 55% in size
Pf growth 48h: Primary qHTS for delayed death inhibitors of the malarial parasite plastid, 48 hour incubation. 310,000 compounds, 5.9% hits. Potency, µM (doses to about 28.7 µM), for inactives: at the top dose activity change, negative = inhibition, actives largely listed as inhibitors. AID 504832, 2011. P. falciparum luciferase growth in erythrocytes, 48 h; note: % is set by controls: 0 for no effect and ±100 for the full control effect
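Read-out is firefly luciferase luminescence from an integrated reporter in P. falciparum, so falling signal marks reduced parasite growth. Infected erythrocytes were at 2% hematocrit and 0.1% parasitemia (final) in Albumax-supplemented RPMI 1640.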
Sm TGR block: qHTS Assay for the Inhibitors of Schistosoma Mansoni Peroxiredoxins. purified TGR, DTNB reduction, TNB absorbance 405 nm. Potency, µM (series often up to 114 µM), for inactives: at the highest dose activity change, negative = inhibition, most hits filed as inhibitors. 360,000 compounds, 3% hits. AID 485364, 2010; note: % is set by controls: 0 for no effect and ±100 for the full control effect; nearly all actives have a fitted effect of over 60% in size
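Kinetic colorimetric format: TGR-catalysed, NADPH-driven DTNB reduction monitored via TNB absorbance. Enzyme dispensed at 20 nM; compound exposure 15 min at room temperature before reaction start.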
Pf growth 96h: Primary qHTS for delayed death inhibitors of the malarial parasite plastid, 96 hour incubation. P. falciparum luciferase reporter growth, 96 h. Potency, µM (titrated, usually from 28.7 µM), inactives show at the highest dose activity change, negative = inhibition, usual class: inhibitors. 320,000 compounds, 6.9% hits. AID 504834, 2011; note: % is set by controls: 0 for no effect and ±100 for the full control effect
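Two parasite generations (96 h, 37 C, 5% CO2) of compound exposure in infected erythrocytes (0.05% parasitemia, 2% hematocrit). Luciferase-reporter P. falciparum; decreased luminescence indicates inhibited growth, aimed at apicoplast-acting delayed death.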
Numbers without * were called inactive; ? = inconclusive; nt = no result shown; [ ] = another dose, or the depositor's remark. An excerpt weighted towards active compounds, which were near 12% of everything screened. Unless noted, calls come from the whole dose curve; as a rule, active = well fitted curve in the direction sought with a large enough effect; inconclusive = small, poorly fitted or top-dose-only effect, or another doubt; inactive = no such curve, though single readings can be large; an effect the other way counts as inactive or inconclusive. Potency is the fitted concentration of half-maximal effect.

SMILES | SARS PLP yeast | Pf growth 48h | Sm TGR block | Pf growth 96h
C=CCN(CC(=O)NCC1CCCO1)C(=O)CCC(=O)Nc1cc(C)on1 (configuration not stated) | 14% | 26% | 52% | ?
CCCOc1ccc(/C=N/NC(=O)c2nnn(-c3nonc3N)c2-c2cccs2)cc1OC | 3% | 13µM* | -3% | 12µM*
O=[N+]([O-])c1ccc(N2CCN(S(=O)(=O)c3ccccc3)CC2)cc1NCc1ccco1 | 22% | -20% | 14% | 13µM*
CSc1nc2nccc(-c3ccc(Oc4ccccc4)cc3)n2n1 | -5% | ? | -8% | nt
CCN(CC1CCCN(CCc2cccc(F)c2)C1)C(=O)c1cc(C)oc1C (configuration not stated) | 1% | ? | -5% | 5.2µM*
O=C(NCC#CCOCc1ccccc1)c1ccccc1 | 5% | -21% | 7.1µM* | 27%
CC(=O)Nc1cccc(C(=O)Nc2cccc(S(=O)(=O)NCc3ccco3)c2)c1 | 4% | ? | -17% | ?
Cc1c(C(=O)N2CCC(C)CC2)c(S(=O)(=O)N2CCN(c3cccc(Cl)c3)CC2)c(C)n1C | nt | nt | 0% | nt
Cc1cccc(N2CCN(C(=O)c3c(C)oc4nc(C)nc(N5CCCC5)c34)CC2C)c1 (configuration not stated) | nt | nt | 1% | nt
Cc1cccc(CN2CCc3c([nH]c4ccccc34)C2C(C)(C)C)n1 (configuration not stated) | 2% | ? | 16µM* | ?
Cc1nc([N+](=O)[O-])c(SCC(O)CCl)n1Cc1ccc(Cl)cc1 (configuration not stated) | 0% | 6% | nt | 47%
O=C(NCCO)c1ccc(Cl)c(Cl)c1 | -2% | 14% | 16% | 15µM*
N#CCSc1nc(Nc2ccc3c(c2)OCO3)c2ccccc2n1 | 1% | ? | 11% | -5%
COCCSc1nc(N)c2c3c(sc2n1)CN(C)CC3 | 0% | 5.2µM* | -16% | 3.7µM*
Cc1ccc(/C=c2\sc3nc(-c4ccccc4Br)nn3c2=O)o1 | -2% | 4% | 45µM* | 12µM*
O=C(N/N=C/c1ccc(OC(F)F)cc1)c1ccc(Br)cc1 | -14% | 24% | -16% | 11%
CCOc1cc(CNc2ccc(C(=O)O)cc2)ccc1OCc1ccccc1 | nt | nt | -1% | nt
C/C(=N\OCC(=O)OC(C)C(=O)Nc1ccc(C(N)=O)cc1)c1ccc2c(c1)OCO2 (configuration not stated) | 1% | 3% | -17% | 42%
Cc1ccc(OCC(=O)Nc2ccc(F)cc2)cc1 | -3% | 68% | 3% | nt
Nc1c(N(Cc2ccco2)C(=O)c2ccccc2F)c(=O)[nH]c(=O)n1Cc1ccccc1 | -1% | ? | -9% | -1%
CCN(CC)CCCNC(=O)c1cn(CC)c2ccc(S(=O)(=O)N3CCC(C)CC3)cc2c1=O | nt | nt | 2% | nt
O=C(CCc1ccc(S(=O)(=O)NCc2ccccc2)cc1)NCc1ccco1 | 14% | 0% | -2% | -27%
Cc1ccc(S(=O)(=O)N2c3ccccc3OCC2c2ccccc2)cc1 (configuration not stated) | -9% | 2.6µM* | 1% | ?
Clc1ccc2c(c1)C(c1ccccc1Cl)=NCc1nnc(N3CCN(CCSc4ccccc4)CC3)n1-2 | -1% | -7% | 0% | 31%
O=C(NCCC1=CCCCC1)c1c(O)nc2ccccn2c1=O | -4% | ? | 3% | 33%
SMILES | SARS PLP yeast | Pf growth 48h | Sm TGR block | Pf growth 96h
CCCCOCCCNC(=S)Nc1ccc(S(=O)(=O)N2CCOCC2)cc1 | 0% | ? | ? | -2%
Cc1ccccc1C(=O)Nc1ccc(S(=O)(=O)N2CC(C)OC(C)C2)cc1 (configuration not stated) | -4% | -13% | 1% | 0%
COCCNC(=O)C(c1ccc(F)cc1)N(C(=O)CCC(=O)Nc1ccccn1)c1ccc(C)cc1 (configuration not stated) | 1% | -8% | 4% | 1.3µM*
Cc1ccc(C(=O)N(C)Cc2ccccc2)cc1S(=O)(=O)N1CCOCC1 | 4% | -29% | 2% | 23%
COc1ccc(C(=O)Nc2cccc(-c3nc4ncccc4o3)c2C)cc1OC | 20% | 1% | 1% | 3.7µM*
Cc1oc(-c2cccs2)nc1CN1CCN(CC(C)C)C(CCO)C1 (configuration not stated) | -1% | -7% | -27% | 1.9µM*
CC1C(=O)C(C)C(c2ccc([N+](=O)[O-])cc2)NC1c1ccc([N+](=O)[O-])cc1 (configuration not stated) | 1% | ? | -3%[57.1 µM] | 41%
C=C(C)c1cccc(C(C)(C)NC(=O)Nc2ccc(C(N)=O)cc2)c1 | 0% | -12% | nt | 35%
CN(CCOCCOc1ccc2ccccc2c1)Cc1ccccc1 | -4% | nt | -30% | 15µM*
Cc1cccc2cc(C3CC(c4ccco4)=NN3S(=O)(=O)c3ccccc3)c(Cl)nc12 (configuration not stated) | 6% | ? | -9% | ?
O=S(=O)(Nc1ccc(F)cc1)N1CCOCC1 | 0% | 8% | 12% | 32%
COc1ccc(C(=O)NNC(=O)CSc2nnc(COc3ccccc3)n2C)cc1 | -3% | -26% | 2% | -11%
CCOC(=O)N1CCN(CC(=O)N2c3ccccc3CCc3ccccc32)CC1 | 0% | 5%[5.75 µM] | -2% | ?
CNC(=S)N(Cc1ccc(OC)cc1)C1CC(=O)N(c2ccc(C(=O)OC)cc2)C1=O (configuration not stated) | 5% | ? | -3% | 5.9µM*
Cc1c(Cl)cccc1NC(=O)CCS(=O)(=O)c1cccc2nsnc12 | nt | nt | -25% | nt
CC(C)Cn1c(NCCN(C)C)nc2c1c(=O)[nH]c(=O)n2C | 17% | 17% | 3% | nt
Cc1ccc(-c2c[n+](CC(=O)N3c4ccccc4Sc4ccccc43)c3n2CCC3)cc1 | -21% | 3.7µM* | 8% | ?
CCn1nc(C)c(CCN(C)C(=O)Nc2ccc(C)c(Cl)c2)c1C | nt | nt | 1% | nt
CCOC(=O)c1c(NC(=O)CN2CCCCC2)sc2c1CCN(C(=O)OCC)C2 | 7% | 10µM* | -2% | 5.2µM*
O=C(/C=C/c1ccccc1)CC(O)(c1ccccc1)C(F)(F)C(F)F (configuration not stated) | -22% | nt | 25µM* | 7.4µM*
O=C(Oc1ccc(N(C(=O)c2ccncc2)S(=O)(=O)c2ccc(F)cc2)cc1)c1ccncc1 | -6% | -16% | 28µM* | 2%
CCOC(=O)C1=C(C)NC(=O)/C1=C\N(C)C | -1% | 5% | 20µM* | -8%
CCN1CCOC(CC(=O)Nc2cccc([N+](=O)[O-])c2)C1=O (configuration not stated) | -23% | 76% | 11µM* | 107%
